Results from the supplement of paper PMC10849652.
Targets with a hit are over-represented here; the source holds about 8,800 in all. About 0.5% of all pairs of compound and target were hits. Values without a mark were called inactive.

How the values were obtained:
Test in all cases: log2 fold change, soluble protein after heating vs DMSO (PISA); higher = thermal stabilisation; K562 lysate, 10 uM; active = over 0.2 and 3.5 SD of the protein, either way, in both replicates (recomputed)
nilotinib = compound: Cc1cn(-c2cc(NC(=O)c3ccc(C)c(Nc4nccc(-c5cccnc5)n4)c3)cc(C(F)(F)F)c2)cn1 [nilotinib]
Summary of the method: (§1)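 The values are log-two fold changes in thermal stability compared with solvent controls and come from duplicates. They were obtained by TMTpro 16plex LC-MS/MS, with channel sums equalised, on the supernatant after 21,000xg for 90 min. That supernatant came from crude K562 extract at 1 mg/mL protein treated with 10 μM compound for 30 min, heated for 3 min across 48°C-58°C, pooled and brought to 0.5% NP-40 at 4°C.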

[1] = compound: Cc1nc(Nc2n[nH]c3c2CN(C(=O)N[C@H](CN(C)C)c2ccccc2)C3(C)C)c2sccc2n1
Summary of the method: as §1

dasatinib = compound: Cc1nc(Nc2ncc(C(=O)Nc3c(C)cccc3Cl)s2)cc(N2CCN(CCO)CC2)n1 [dasatinib]
Summary of the method: as §1

[2] = compound: Cc1ncc(-c2ccnc(Nc3ccc(S(C)(=O)=O)cc3)n2)n1C(C)C
Summary of the method: as §1

[3] = compound: Cn1cc(-c2ccc3c(c2)CCN3C(=O)Cc2cccc(C(F)(F)F)c2)c2c(N)ncnc21
Summary of the method: as §1

quisinostat = compound: Cn1cc(CNCC2CCN(c3ncc(C(=O)NO)cn3)CC2)c2ccccc21 [quisinostat]
Summary of the method: as §1

tipifarnib = compound: Cn1cncc1[C@@](N)(c1ccc(Cl)cc1)c1ccc2c(c1)c(-c1cccc(Cl)c1)cc(=O)n2C [tipifarnib]
Summary of the method: as §1

[4] = compound: NC(=O)Nc1cc(-c2cccc(F)c2)sc1C(=O)N[C@H]1CCCNC1
Summary of the method: as §1

[5] = compound: NC(=O)c1cnc(N[C@@H]2CCCC[C@@H]2N)nc1Nc1cccc(-n2nccn2)c1
Summary of the method: as §1

[6] = compound: NC1(c2ccc(-c3nc4ccn5c(=O)[nH]nc5c4cc3-c3ccccc3)cc2)CCC1
Summary of the method: as §1

Chain of UniProt Q9H7Z7 (Q9H7Z7 whole entry, looked up): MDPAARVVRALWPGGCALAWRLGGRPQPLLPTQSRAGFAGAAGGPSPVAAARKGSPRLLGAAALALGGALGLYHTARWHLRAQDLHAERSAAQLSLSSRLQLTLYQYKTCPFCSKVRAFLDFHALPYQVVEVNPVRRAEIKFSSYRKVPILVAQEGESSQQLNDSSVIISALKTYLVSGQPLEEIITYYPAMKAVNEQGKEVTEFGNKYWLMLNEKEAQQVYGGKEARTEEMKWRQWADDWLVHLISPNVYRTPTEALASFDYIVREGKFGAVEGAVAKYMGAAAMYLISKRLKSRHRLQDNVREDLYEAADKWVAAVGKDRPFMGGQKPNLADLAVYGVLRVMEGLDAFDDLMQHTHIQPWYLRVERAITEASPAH
Chain of UniProt P48426 (P48426 whole entry, looked up): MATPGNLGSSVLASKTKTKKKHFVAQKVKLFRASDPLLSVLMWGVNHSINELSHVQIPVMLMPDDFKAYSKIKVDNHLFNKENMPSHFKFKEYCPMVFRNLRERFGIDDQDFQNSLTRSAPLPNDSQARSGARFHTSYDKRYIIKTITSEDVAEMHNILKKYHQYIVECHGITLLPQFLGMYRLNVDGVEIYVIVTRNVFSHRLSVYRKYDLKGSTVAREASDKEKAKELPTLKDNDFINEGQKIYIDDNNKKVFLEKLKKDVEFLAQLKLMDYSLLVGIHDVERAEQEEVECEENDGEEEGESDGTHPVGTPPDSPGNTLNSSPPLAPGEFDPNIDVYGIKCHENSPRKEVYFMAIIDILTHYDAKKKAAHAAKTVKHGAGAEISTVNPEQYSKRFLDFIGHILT
Chain of UniProt Q29RF7 (Q29RF7 whole entry, looked up): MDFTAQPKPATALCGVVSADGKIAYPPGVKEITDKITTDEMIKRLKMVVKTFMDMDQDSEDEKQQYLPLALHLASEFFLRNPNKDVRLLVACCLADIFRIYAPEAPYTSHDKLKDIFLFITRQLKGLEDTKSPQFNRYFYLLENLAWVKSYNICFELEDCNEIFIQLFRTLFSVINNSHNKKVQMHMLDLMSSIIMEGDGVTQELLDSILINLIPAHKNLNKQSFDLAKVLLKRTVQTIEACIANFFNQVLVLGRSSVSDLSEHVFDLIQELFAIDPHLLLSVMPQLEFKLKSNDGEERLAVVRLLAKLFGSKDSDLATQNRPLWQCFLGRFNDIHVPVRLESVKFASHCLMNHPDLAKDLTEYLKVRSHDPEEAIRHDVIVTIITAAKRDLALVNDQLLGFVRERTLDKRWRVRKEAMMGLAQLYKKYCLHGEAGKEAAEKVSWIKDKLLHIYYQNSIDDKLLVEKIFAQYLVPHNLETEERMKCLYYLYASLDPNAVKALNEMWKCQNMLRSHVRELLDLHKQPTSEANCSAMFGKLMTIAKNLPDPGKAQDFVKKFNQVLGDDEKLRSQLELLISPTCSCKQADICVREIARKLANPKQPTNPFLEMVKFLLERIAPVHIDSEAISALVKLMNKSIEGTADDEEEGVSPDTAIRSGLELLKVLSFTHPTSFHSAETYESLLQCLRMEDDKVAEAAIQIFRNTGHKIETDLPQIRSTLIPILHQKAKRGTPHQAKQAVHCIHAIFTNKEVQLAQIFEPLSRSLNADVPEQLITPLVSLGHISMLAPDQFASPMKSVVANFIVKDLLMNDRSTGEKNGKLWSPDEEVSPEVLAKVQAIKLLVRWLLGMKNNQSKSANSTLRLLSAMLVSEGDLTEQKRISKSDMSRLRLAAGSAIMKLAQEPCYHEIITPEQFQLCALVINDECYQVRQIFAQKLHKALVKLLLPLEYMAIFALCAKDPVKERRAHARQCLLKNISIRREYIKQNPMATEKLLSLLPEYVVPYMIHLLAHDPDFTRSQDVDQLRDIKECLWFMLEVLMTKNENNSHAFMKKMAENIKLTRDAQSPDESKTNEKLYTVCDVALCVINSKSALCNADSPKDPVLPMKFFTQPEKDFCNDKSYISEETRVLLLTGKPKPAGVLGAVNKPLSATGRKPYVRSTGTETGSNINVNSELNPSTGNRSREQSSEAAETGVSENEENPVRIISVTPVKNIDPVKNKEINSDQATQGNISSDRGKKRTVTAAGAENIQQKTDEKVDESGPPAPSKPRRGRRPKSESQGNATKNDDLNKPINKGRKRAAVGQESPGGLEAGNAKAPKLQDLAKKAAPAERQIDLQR
Chain of UniProt Q15366 (Q15366 whole entry, looked up): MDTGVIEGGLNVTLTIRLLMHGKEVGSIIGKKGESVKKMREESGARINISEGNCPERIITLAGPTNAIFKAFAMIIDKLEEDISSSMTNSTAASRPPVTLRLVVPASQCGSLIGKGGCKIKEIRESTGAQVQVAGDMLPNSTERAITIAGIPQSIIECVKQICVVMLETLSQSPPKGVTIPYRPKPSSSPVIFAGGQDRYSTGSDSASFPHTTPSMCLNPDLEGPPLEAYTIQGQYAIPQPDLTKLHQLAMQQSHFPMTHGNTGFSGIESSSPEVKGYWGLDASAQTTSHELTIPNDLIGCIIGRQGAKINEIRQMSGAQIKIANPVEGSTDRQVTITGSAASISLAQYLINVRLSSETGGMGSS
Chain of UniProt P28340 (P28340 whole entry, looked up): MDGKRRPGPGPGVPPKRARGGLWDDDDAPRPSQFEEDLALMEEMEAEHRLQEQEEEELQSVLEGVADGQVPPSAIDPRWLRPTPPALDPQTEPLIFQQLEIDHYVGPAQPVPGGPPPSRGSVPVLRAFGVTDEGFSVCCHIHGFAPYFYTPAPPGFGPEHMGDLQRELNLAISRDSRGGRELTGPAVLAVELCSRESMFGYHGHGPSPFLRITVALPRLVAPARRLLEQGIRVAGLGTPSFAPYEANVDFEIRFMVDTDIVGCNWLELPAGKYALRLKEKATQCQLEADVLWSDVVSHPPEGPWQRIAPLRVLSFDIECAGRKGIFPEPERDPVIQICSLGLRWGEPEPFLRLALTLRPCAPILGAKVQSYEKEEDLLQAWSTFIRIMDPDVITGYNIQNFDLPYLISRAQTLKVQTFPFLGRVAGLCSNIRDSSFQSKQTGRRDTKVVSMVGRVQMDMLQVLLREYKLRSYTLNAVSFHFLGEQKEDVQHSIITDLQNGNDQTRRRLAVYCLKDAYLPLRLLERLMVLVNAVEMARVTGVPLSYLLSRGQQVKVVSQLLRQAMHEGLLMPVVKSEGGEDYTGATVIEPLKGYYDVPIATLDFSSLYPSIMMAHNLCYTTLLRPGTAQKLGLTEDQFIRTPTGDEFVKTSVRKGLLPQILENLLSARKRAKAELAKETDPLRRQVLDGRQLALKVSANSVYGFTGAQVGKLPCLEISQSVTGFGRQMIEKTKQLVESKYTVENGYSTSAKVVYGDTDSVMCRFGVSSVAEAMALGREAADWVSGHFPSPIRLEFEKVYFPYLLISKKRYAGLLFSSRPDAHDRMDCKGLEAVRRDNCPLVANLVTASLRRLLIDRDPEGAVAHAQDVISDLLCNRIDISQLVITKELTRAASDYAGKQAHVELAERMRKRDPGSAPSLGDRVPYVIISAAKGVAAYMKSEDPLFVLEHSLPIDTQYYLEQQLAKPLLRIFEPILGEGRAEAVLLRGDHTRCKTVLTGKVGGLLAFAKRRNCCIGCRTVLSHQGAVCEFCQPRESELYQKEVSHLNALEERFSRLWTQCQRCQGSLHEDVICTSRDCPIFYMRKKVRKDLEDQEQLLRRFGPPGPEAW
Chain of UniProt Q96PU8 (Q96PU8 whole entry, looked up): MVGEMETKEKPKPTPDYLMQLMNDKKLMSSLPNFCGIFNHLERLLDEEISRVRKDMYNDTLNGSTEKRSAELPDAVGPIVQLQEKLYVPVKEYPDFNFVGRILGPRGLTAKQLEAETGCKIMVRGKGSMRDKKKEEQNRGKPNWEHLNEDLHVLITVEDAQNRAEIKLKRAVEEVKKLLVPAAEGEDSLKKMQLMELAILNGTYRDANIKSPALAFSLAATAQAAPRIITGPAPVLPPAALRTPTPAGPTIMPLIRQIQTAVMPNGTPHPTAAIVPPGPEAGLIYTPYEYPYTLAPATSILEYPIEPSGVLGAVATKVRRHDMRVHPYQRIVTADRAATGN
Chain of UniProt P05771 (P05771 whole entry, looked up): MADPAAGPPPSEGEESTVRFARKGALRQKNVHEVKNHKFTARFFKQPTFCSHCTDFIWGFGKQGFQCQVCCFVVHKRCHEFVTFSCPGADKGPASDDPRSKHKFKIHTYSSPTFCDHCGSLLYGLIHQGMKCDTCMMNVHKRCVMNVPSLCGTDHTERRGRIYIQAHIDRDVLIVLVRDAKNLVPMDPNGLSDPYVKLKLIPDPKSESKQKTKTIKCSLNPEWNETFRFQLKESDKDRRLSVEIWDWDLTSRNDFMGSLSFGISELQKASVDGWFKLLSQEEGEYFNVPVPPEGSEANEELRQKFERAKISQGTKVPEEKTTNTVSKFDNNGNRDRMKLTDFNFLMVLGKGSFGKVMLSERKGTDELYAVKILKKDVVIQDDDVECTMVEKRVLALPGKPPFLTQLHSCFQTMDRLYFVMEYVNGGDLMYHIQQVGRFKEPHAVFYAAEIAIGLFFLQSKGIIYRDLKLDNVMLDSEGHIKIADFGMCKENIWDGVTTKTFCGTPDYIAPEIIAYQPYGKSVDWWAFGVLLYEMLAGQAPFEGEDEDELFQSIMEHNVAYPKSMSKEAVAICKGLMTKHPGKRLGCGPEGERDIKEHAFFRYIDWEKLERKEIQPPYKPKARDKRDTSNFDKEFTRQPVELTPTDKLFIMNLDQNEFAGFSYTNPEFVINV
Chain of UniProt O00625 (O00625 whole entry, looked up): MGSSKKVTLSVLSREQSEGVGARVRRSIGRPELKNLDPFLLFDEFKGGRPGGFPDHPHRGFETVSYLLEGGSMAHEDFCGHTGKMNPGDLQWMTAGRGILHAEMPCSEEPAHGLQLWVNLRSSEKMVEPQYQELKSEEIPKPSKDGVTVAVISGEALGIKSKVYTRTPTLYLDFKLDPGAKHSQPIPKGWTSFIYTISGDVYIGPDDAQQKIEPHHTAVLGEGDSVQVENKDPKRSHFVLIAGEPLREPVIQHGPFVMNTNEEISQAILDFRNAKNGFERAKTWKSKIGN
Chain of UniProt Q15004 (Q15004 whole entry, looked up): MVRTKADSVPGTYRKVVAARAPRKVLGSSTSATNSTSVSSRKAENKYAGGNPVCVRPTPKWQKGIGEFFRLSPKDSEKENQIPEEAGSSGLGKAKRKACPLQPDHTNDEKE

Target	log2 fold change (nilotinib)	log2 fold change [1]	log2 fold change (dasatinib)	log2 fold change [2]	log2 fold change [3]	log2 fold change (quisinostat)	log2 fold change (tipifarnib)	log2 fold change [4]	log2 fold change [5]	log2 fold change [6]
POLR2G (UniProt P62487)	0.01	-0.02	-0.024	0.007	0	0.01	0.007	0.001	0.011	-0.016
PCYT1B (UniProt Q9Y5K3)	-0.079	-0.003	0	0.022	-0.026	0.039	0.047	-0.023	-0.008	0.054
PDS5A (UniProt Q29RF7)	-0.013	-0.002	-0.081	-0.003	0.008	-0.113	0.001	0.047	0.011	-0.023
PI4K2B (UniProt Q8TCG2)	-0.037	0.021	-0.021	0.069	0.092	0.063	-0.036	0.076	0.689 (active)	0.009
POLD1 (UniProt P28340)	0.029	-0.004	-0.023	-0.011	0.011	0.01	-0.011	0.015	0.006	0.003
PIP4K2C (UniProt Q8TBX8)	0.169	-0.015	0.047	0.298	0.029	-0.095	-0.012	0.035	0.033	-0.085
PTGES2 (UniProt Q9H7Z7)	0.446	-0.044	0.01	-0.019	0.015	-0.046	-0.057	-0.012	-0.056	-0.078
PTK2 (UniProt Q05397)	-0.032	0.235	0.083	0.078	0.18	-0.038	-0.046	0.373	0.081	0.021
PYCR2 (UniProt Q96C36)	0.03	-0.027	0.011	-0.007	-0.005	0.073	-0.015	-0.021	0.007	0.018
PRKCB isoform 2 (UniProt P05771)	-0.014	0.256 (active)	-0.06	-0.093	-0.007	0.017	-0.038	-0.416 (active)	0.181	-0.037
PCBP2 isoform 8 (UniProt Q15366)	0.059	0.069	-0.057	0.04	0.003	0.133	0.015	0.055	-0.091	-0.049
PRKCD (UniProt Q05655)	0.002	0.193	-0.053	0.056	0	0.002	-0.013	-0.013	0.218	0.021
QKI (UniProt Q96PU8)	-0.053	0.006	-0.02	0.062	-0.038	-0.013	-0.024	0.055	-0.005	-0.008
PDCD6IP (UniProt Q8WUM4)	0.059	-0.045	-0.023	-0.006	0.049	0.001	0.06	0	-0.058	-0.032
PTS (UniProt Q03393)	0.172	0.024	0	-0.018	0.082	-0.083	0.112	0.126	0.006	-0.077
PPIE (UniProt Q9UNP9)	-0.027	0.017	-0.017	-0.01	-0.016	-0.091	-0.003	-0.018	0.04	-0.034
PIP4K2A (UniProt P48426)	0.041	-0.006	0.068	0.141	0.046	-0.001	-0.062	0.039	-0.012	-0.056
PTGS1 isoform 6 (UniProt P23219)	0.021	0.058	0.034	0.043	0.053	-0.04	-0.039	0.022	-0.008	0.001
PCLAF (UniProt Q15004)	-0.115	0.081	0.001	0.02	-0.087	-0.044	0.018	-0.018	–	0.094
PPIL2 (UniProt Q13356)	-0.032	0.014	0.064	0.008	-0.004	-0.063	-0.038	0.018	-0.063	0.011
PI4KB (UniProt Q9UBF8)	0.003	0.145	0.002	0.165	0.013	-0.072	-0.024	-0.026	-0.049	-0.014
PMS2 (UniProt P54278)	-0.024	-0.021	-0.1	0.039	0.047	-0.011	-0.078	0.043	0	-0.006
PIR (UniProt O00625)	0.011	-0.011	0.027	0.012	0.023	0.011	0.005	0.02	-0.009	-0.046
PRKCSH (UniProt P14314)	0.01	0.016	0.037	0.041	-0.003	0.088	0.008	-0.006	-0.004	0.036
PRKAR2A (UniProt P13861)	-0.036	-0.051	-0.065	-0.016	0.017	0.02	0.025	-0.198	-0.037	-0.011
PDE4DIP (UniProt E9PS60)	-0.074	0.052	-0.158	-0.045	-0.073	-0.256	0.081	-0.205	–	-0.025
PHLDB1 (UniProt Q86UU1)	-0.035	-0.012	0.002	-0.006	-0.046	-0.243	-0.003	0.028	-0.036	0.004
